Experimental findings from PubChem BioAssay AID1851 (National Center for Advancing Translational Sciences (NCATS), 2009) are described below.

The structures appear in SMILES notation. The campaign covered roughly 16,000 compounds. About 5,800 (36%) were called active. Roughly 23% stayed inconclusive and do not appear here. This is one part of the list. Values without a mark were called inactive. Calls come from the whole dose curve; as a rule, active = well fitted curve in the direction sought with a large enough effect; inconclusive = small, poorly fitted or top-dose-only effect, or effect the other way; inactive = no such curve, though single readings can be large or run the other way.
% is set by controls: 0 for no effect and ±100 for the full control effect.

The target in this test is Cytochrome P450 2C19 (Homo sapiens) (UniProt P33261). Briefly: Cytochrome panel assay with activity outcomes. The settings on record: recombinant CYP, pro-luciferin dealkylation, luminescence, p450-cyp2c19; series mostly up to 57.1 µM; activity, negative = inhibition: at the top concentration.
Cytochrome P450 2C19 (Homo sapiens), sequence (P33261 whole entry, looked up): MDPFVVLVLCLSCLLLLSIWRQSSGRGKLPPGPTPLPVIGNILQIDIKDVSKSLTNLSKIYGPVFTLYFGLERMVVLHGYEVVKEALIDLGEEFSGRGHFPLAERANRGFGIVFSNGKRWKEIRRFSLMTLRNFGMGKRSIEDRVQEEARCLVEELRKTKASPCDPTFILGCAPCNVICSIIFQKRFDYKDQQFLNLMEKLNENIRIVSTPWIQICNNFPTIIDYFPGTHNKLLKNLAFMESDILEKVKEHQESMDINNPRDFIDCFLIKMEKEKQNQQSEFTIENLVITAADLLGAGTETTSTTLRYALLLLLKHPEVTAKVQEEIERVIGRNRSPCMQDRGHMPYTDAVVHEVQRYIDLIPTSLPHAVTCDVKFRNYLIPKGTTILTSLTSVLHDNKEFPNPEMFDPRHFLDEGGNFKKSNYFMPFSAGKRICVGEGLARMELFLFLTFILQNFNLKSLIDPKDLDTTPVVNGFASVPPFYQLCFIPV
What is called AC50 is the concentration at which the activity in the assay is half-maximal. With `Fc1ccc(-c2cn3cc(C(F)(F)F)cc(Cl)c3n2)cc1`, the AC50 is 10 µM (active).
For `Fc1ccc(CSc2ncnc3sc4c(c23)CCCC4)cc1`, the AC50 is 0.891 µM (active).
The same measure, in the same setting: in the case of `CNc1oc(-c2ccc(Cl)cc2)nc1C#N` it was 11.2 µM (active).
For the molecule `C#CCOCCCC(=O)O`, the activity, negative = inhibition is 22.8% [at 11.4 µM].
With `COC(=O)c1ccc(NC(=O)c2ccccc2NS(=O)(=O)c2ccccc2)cc1`, the concentration at half-maximal activity (AC50) is 3.98 µM (active).
Still for that read-out and setting: in the case of `O=S1(=O)C=C(Oc2ccc3ccccc3c2)c2ccccc21` it was 3.55 µM (active).
Take `CCC/C=C(\CCC)C(NS(C)(=O)=O)c1ccccc1` (centres undefined): the AC50 was 7.94 µM (active).
The same measure, in the same setting: under `Nc1nc(-c2ccccc2)c(-c2ccccc2)s1` stands 8.91 µM (active).
For `CCn1c2ccc(Cl)cc2c2nc3ccccc3nc21`, the AC50 was 14.1 µM (active).
On the same count and under the same terms, in the case of `O=C1C(Cc2ccccc2)NC(=S)N1c1ccccc1` (centres undefined) it was 3.16 µM (active).
In the case of `CN1C(=O)C(CC(N)=O)N(NC(=O)c2ccc(Cl)cc2)C1=S` (centres undefined), the “activity, negative = inhibition” value was -1.48%.
As for `COC(=O)N1CCC2(CCN(Cc3nccs3)CC2)CC1`, the “activity, negative = inhibition” value is 12.1%.
For the molecule `c1ccc2c(c1)oc1c(NCCCn3ccnc3)ncnc12`, the concentration at half-maximal activity (AC50) is 3.55 µM (active).
On the same count and under the same terms, under `CCS(=O)(=O)c1ccc2oc(Nc3cc(C)cc(C)c3)nc2c1` stands 11.2 µM (active); under `COc1ncc2nc(CCc3ccccc3)c(=O)n(CCc3ccccc3)c2n1`, 7.94 µM (active).
With `CCS(=O)(=O)N1CCCC(C(=O)NCCCOC(C)C)C1` (centres undefined), the “activity, negative = inhibition” value was -29.1%.
`CC1=NN(c2ccccc2)C(=O)/C1=C\N1CC(C)OC(C)C1` (centres undefined): the “activity, negative = inhibition” value was 19.4%.
Still for that read-out and setting: under `Cc1nc2cccc([N+](=O)[O-])c2n1CCCN(C)C` stands 37.8% [at 11.4 µM]; under `CO[C@@H]1COC(=O)[C@@H](C)NC(=O)C/C=C\[C@@H](C)[C@H](NS(=O)(=O)c2ccc(C)cc2)COC(=O)[C@H](C)NC(=O)C/C=C\[C@H]1C`, 1.72% [at 11.4 µM].
Still for that read-out and setting: under `CCCSc1nc(C)cc(C)c1C(N)=O` stands -5.23%; under `CCc1ccc2c(c1)c(N=NC1=NC(=O)CS1)c(O)n2CC`, -18.3%.
On to `CCOC(=O)Cn1c(CN(Cc2ccccc2)Cc2ccccc2)nc2c1c(=O)[nH]c(=O)n2C`, for which the AC50 is 15.8 µM (active).
With `O=C(O)c1nnsc1-c1csnn1`, the “activity, negative = inhibition” value was -19.5% [at 11.4 µM].
On to `C[N+]1(CCCC[N+]2(C)CCCCCCC2)CCCCCCC1`, for which the activity, negative = inhibition is 34.1% [at 11.4 µM].
Still for that read-out and setting: under `CC(=O)Nc1ccc(OC[C@@H](O)CNC(C)C)cc1` stands 27.7% [at 25.6 µM].
Turning to `CCO[P@]1(=O)OC[C@@H]2O[C@H](n3cnc4c(N)ncnc43)[C@H](O)[C@@H]2O1`, the activity, negative = inhibition is 14% [at 11.4 µM].
The same measure, in the same setting: under `O=C(/C=C/c1cccc([N+](=O)[O-])c1)NCCN1CCOCC1` stands -22.3%.
`COC(=O)Nc1nc2ccc(Sc3ccccc3)cc2[nH]1`: the activity, negative = inhibition was -16.1% [at 25.6 µM].
With `c1ccc(C[n+]2cccc(-c3cc4ccccc4[nH]3)c2)cc1`, the activity, negative = inhibition was 22.1% [at 11.4 µM].
Still for that read-out and setting: under `N#CCCn1c(=O)c(-c2cccc(C#N)c2)nc2cnc(N3CCOCC3)nc21` stands -0.444%.
For `Cc1ccc(-n2c(C)cc(C(=S)N3CCOCC3)c2C)cc1C`, the AC50 was 0.891 µM (active).
As to `Nc1ncnc(N(c2ccccc2)C2CCCCC2)c1[N+](=O)[O-]`, the “activity, negative = inhibition” value is -9.85%.
Still for that read-out and setting: in the case of `Cc1ccc(C)c(S(=O)(=O)NC(C)C(=O)Nc2ccc(-c3nc4ccccc4s3)cc2)c1` (centres undefined) it was -21.3%.
Regarding `O=c1oc2ccccc2cc1-c1csc(NN=C2CCCCC2)n1`, the AC50 was 1.58 µM (active).
On to `CC(=O)c1cc(CC=C(C)C)c(O)cc1O`, for which the half-maximal activity concentration (AC50) is 2.82 µM (active).
In the case of `CSc1nc2cc(S(=O)(=O)N3CCCCC3)ccc2s1`, the AC50 is 1.26 µM (active).
Still for that read-out and setting: under `O=C1c2ccccc2C(=O)N1Cc1cc(-c2ccccc2Cl)no1` stands 10 µM (active); under `O=c1c(-c2cc(F)cc(F)c2)nc2cncnc2n1Cc1ccccc1Cl`, 1.58 µM (active); under `CC(=O)Nc1ccc(NC(=O)Cn2c(-c3ccc(F)cc3)cnc2SCC(=O)Nc2c(C)cccc2C)cc1`, 1.58 µM (active).
Same read-out and setting: in the case of `CCn1c(O)c(/C=C2\C=Nc3ccccc32)sc1=Nc1ccc(C)cc1` it was 2 µM (active).
The same measure, in the same setting: in the case of `C/C(=N\N1CCN(C2c3ccccc3-c3ccccc32)CC1)c1cccnc1` it was 4.47 µM (active).
For `Cc1nn(-c2ccccc2)c(C)c1/C=N/NC(=O)c1cc(-c2ccc(Cl)s2)[nH]n1`, the AC50 was 10 µM (active).
With `O=C(O)CCN1C(=S)CSC1=S`, the “activity, negative = inhibition” value is 27% [at 11.4 µM].
Turning to `CC1=NN(c2ccccc2)C(=O)[C@@H]1N=Nc1ccc(S(N)(=O)=O)cc1`, the activity, negative = inhibition is 20.1% [at 11.4 µM].
For `O=C(N/N=C\c1cccc(O)c1)c1ccncc1`, the activity, negative = inhibition was -1.11% [at 11.4 µM].
For `O=[N+]([O-])c1cc(Cc2cc([N+](=O)[O-])c3cccnc3c2O)c(O)c2ncccc12`, the AC50 is 2.51 µM (active).
For the molecule `CN(C)CCOC(=O)c1ccc(N)cc1`, the “activity, negative = inhibition” value was -21.2% [at 11.4 µM].
Turning to `O=C(c1cnccn1)N1CCC2(CC1)CN(Cc1nccs1)C2`, the “activity, negative = inhibition” value is 30.2%.
For the molecule `COC(=O)C1=C(C)NC(C)=C(C(=O)OCCSc2ccccc2)[C@@H]1C`, the AC50 is 0.2 µM (active).
